Source: PubChem BioAssay AID1159580 (chemical genetic matrix, 2015)
About 2,000 (36%) of roughly 5,500 compounds were called active. Not shown: some 18% with an inconclusive outcome. Rule as the data show it: active = normalized growth mostly below about 0.91 (no sharp cut-off); inconclusive = no clear call, values can overlap the other calls; inactive = mostly above about 0.92. The list shows a part of the results.

Test: chemical genetic growth profiling, strain panel (AID 1159580);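 also: tested at 20 µM; growth read once vehicle control cultures reached saturation at 30 °C; 1 = growth at the plate median or of vehicle wells; lower values mean less growth of the strain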
Conditions: S. cerevisiae deletion strains, growth OD

Measured: normalized growth

Clc1ccc(-c2csc(Nc3ccccc3)n2)s1
active: locus YDL214C, strain PRR2, active compounds read low 0.382 | locus YDR477W, strain SNF1, active compounds read low 0.24 | locus YER123W, strain YCK3, active compounds read low 0.354 | locus YER133W, strain GLC7, active compounds read low 0.363 | locus YFR019W, strain FAB1, active compounds read low 0.593 | locus YGR040W, strain KSS1, active compounds read low 0.311 | locus YGR052W, strain FMP48, active compounds read low 0.203 | locus YGR092W, strain DBF2, active compounds read low 0.33 | locus YHR030C, strain SLT2, active compounds read low 0.146 | locus YHR079C, strain IRE1, active compounds read low 0.452 | locus YHR082C, strain KSP1, active compounds read low 0.23 | locus YHR205W, strain SCH9, active compounds read low 0.273 | locus YJL095W, strain BCK1, active compounds read low 0.224 | locus YJL157C, strain FAR1, active compounds read low 0.434 | locus YJR066W, strain TOR1 (second series), active compounds read low 0.471 | locus YJR066W, strain TOR1, active compounds read low 0.276 | locus YKL048C, strain ELM1, active compounds read low 0.771 | locus YKL067W, strain YNK1, active compounds read low 0.521 | locus YKL101W, strain HSL1, active compounds read low 0.451 | locus YKL203C, strain TOR2, active compounds read low 0.385 | locus YLR113W, strain HOG1, active compounds read low 0.216 | locus YLR133W, strain CKI1, active compounds read low 0.39 | locus YLR403W, strain SFP1, active compounds read low 0.332 | locus YML070W, strain DAK1, active compounds read low 0.408 | locus YMR205C, strain PFK2 (second series), active compounds read low 0.578 | locus YNL020C, strain ARK1, active compounds read low 0.419 | locus YNL183C, strain NPR1, active compounds read low 0.148 | locus YNL307C, strain MCK1 (second series), active compounds read low 0.28 | locus YOL136C, strain PFK27, active compounds read low 0.453 | locus YOR061W, strain CKA2, active compounds read low 0.414 | locus YOR119C, strain RIO1, active compounds read low 0.409 | locus YOR231W, strain MKK1, active compounds read low 0.435 | locus YPL031C, strain PHO85, active compounds read low 0.295 | locus YPL153C, strain RAD53, active compounds read low 0.438 | locus YPL204W, strain HRR25, active compounds read low 0.435 | locus YPL256C, strain CLN2, active compounds read low 0.289
inactive: locus YAR019C, strain CDC15, active compounds read low 0.933 | locus YBL105C, strain PKC1, active compounds read low 0.933 | locus YBR135W, strain CKS1, active compounds read low 0.929 | locus YBR136W, strain MEC1, active compounds read low 0.923 | locus YBR160W, strain CDC28, active compounds read low 0.925 | locus YDL017W, strain CDC7, active compounds read low 0.928 | locus YDL028C, strain MPS1, active compounds read low 0.936 | locus YDL101C, strain DUN1, active compounds read low 0.943 | locus YDL108W, strain KIN28, active compounds read low 0.926 | locus YDL132W, strain cdc53, active compounds read low 0.94 | locus YDR052C, strain DBF4, active compounds read low 0.933 | locus YDR054C, strain cdc34, active compounds read low 0.907 | locus YDR226W, strain ADK1, active compounds read low 0.936 | locus YFL009W, strain cdc4, active compounds read low 0.929 | locus YFL029C, strain CAK1, active compounds read low 0.923 | locus YFR003C, strain YPI1, active compounds read low 0.933 | locus YFR028C, strain CDC14, active compounds read low 0.926 | locus YIL147C, strain SLN1, active compounds read low 0.932 | locus YJR016C, strain ILV3, active compounds read low 0.925 | locus YKL193C, strain SDS22, active compounds read low 0.921 | locus YMR001C, strain CDC5, active compounds read low 0.925 | locus YMR277W, strain FCP1, active compounds read low 0.921 | locus YNL006W, strain LST8, active compounds read low 0.932 | locus YNL161W, strain CBK1, active compounds read low 0.923 | locus YNL207W, strain RIO2, active compounds read low 0.915 | locus YNL222W, strain SSU72, active compounds read low 0.931 | locus YOL078W, strain AVO1, active compounds read low 0.926 | locus YOR329C, strain SCD5, active compounds read low 0.922 | locus YPL209C, strain IPL1, active compounds read low 0.915 | locus YPR025C, strain CCL1, active compounds read low 0.926 | locus YPR106W, strain ISR1, active compounds read low 0.906 | locus YPR111W, strain DBF20, active compounds read low 0.917 | strain NNK1, active compounds read low 0.916 | strain TSCII, active compounds read low 0.92
